Screens: PubChem, The Scripps Research Institute Molecular Screening Center
Rows were chosen to be rich in hits. Some 2.4% of all compounds tested hit in one or more screens of this group.
CHO-K1 Ca ag: counter-screen for M1 agonists: effect in parental CHO-K1 cells. Fluo-8 calcium fluorescence; scaled to maximal ATP response, vehicle zero. 360,000 tested, 0.48% active. activation, % at 3 µM; in the data active = activation above about 15%;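 note: untransfected CHO-K1 host cells lacking M1 receptor as counterscreen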
CHRM1 PAM: potentiates human M1 receptor response to acetylcholine | P11229 | CHO-K1 hM1, Fluo-8 calcium fluorescence, ACh EC20; 0% = ACh EC20, 100% = maximal ACh | activation, % at 3 µM | 360,000 tested, 0.088% active | AID 588819; in the data active = activation above about 19%, passing the limit was not always enough
Target sequence (P11229 whole entry, looked up): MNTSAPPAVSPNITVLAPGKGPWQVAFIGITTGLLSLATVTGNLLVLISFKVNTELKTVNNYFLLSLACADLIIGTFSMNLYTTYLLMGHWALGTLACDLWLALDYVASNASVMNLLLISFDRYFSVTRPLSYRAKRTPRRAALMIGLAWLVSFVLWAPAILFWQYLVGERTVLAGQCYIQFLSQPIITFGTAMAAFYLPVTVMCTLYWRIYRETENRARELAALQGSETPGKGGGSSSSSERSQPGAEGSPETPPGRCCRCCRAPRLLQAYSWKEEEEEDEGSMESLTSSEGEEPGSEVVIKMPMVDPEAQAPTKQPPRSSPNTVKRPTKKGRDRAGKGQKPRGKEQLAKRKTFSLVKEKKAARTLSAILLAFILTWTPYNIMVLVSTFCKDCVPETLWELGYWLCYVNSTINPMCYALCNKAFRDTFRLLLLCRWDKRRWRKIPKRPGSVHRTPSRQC
M1 antag: blocks human M1 muscarinic receptor. P11229. CHO-K1 hM1, Fluo-8 calcium fluorescence, ACh EC80 antagonist. inhibition, % at 3 µM. 360,000 tested, 1.3% active. AID 588852;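 active = percent inhibition above its own plate's cutoff, namely the mean of that plate's compound wells plus 3 SD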;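 note: peak over basal fluorescence ratio during 140 s after agonist addition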
M1 PAM parental: nonselective activator or artifact in parental CHO-K1 calcium assay; ATP EC20, Fluo-8 calcium fluorescence; 0% at ATP EC20, 100% at ATP max; AID 602247; activation, % at 3 µM; 360,000 tested, 0.02% active;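 active = activation above the run cutoff, the mean activation of all test compounds plus 3 SD, cut at about 40% in these data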;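 note: peak over basal fluorescence ratio in a 140 s read after ATP addition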
CHO-K1 Ca antag: nonselective inhibitor or artifact in parental CHO-K1 cells; ATP-induced calcium, Fluo-8 fluorescence; inhibition, % at 3 µM; 360,000 tested, 0.6% active;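 active = inhibition above a per-plate cutoff, the plate's mean sample inhibition plus 3 SD, cut at about 24% in these data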
M1 ag: activates human CHRM1 receptor; P11229; CHO-K1 hM1, Fluo-8 calcium fluorescence, agonist mode; 0% DMSO, 100% acetylcholine EC100; activation, % at 3 µM; 360,000 tested, 0.33% active;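 active = activation above the run's mean compound activation plus 3 SD, cut at about 16% in these data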;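 note: peak over basal fluorescence ratio within a 140 s kinetic read after compound addition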
Numbers stand for hits; i = inactive; nt = no result shown.

SMILES	CHO-K1 Ca ag	CHRM1 PAM	M1 antag	M1 PAM parental	CHO-K1 Ca antag	M1 ag
CCCOc1cc(N(CC)CC)ccc1/C=C(/C#N)c1nc2ccc(C)cc2[nH]1	17	i	39	i	35	i
O=S(=O)(c1ccc(N2CCCCCC2)nc1)N1CCCC1	i	i	69.7	i	i	i
CCCCN(CC)CCNC(=O)c1cc2c(-c3ccccc3F)nn(C)c2s1	i	27.8	i	i	i	i
CCc1nc2ccc(C(=O)NCCNC(C)=O)cn2c1N(C)CCCc1ccccc1	i	i	i	i	i	i
COc1cccc(Nc2ncnc3ccc(Br)cc23)c1	i	i	i	i	i	i
COc1ccc(CNC(=O)Cn2c(=O)n(CC(=O)N3CCCCC3)c(=O)c3sccc32)cc1	i	i	i	i	i	i
O=C(O)COCC(=O)N1CCN(C(c2ccccc2)c2ccccc2)CC1	i	i	58	i	i	i
Cc1cc(S(=O)(=O)N2CCN(c3ccc(F)cc3)CC2)ccc1-n1cnnn1	i	i	i	i	i	i
Cc1[nH]c2ccccc2c1C(c1ccccn1)N1CCCC1 (stereo unspecified)	i	i	i	i	i	i
CC(=O)Nc1nc(=S)n(-c2ccccc2)[nH]1	i	i	i	i	i	i
CCOC(=O)[C@]12CCC=C1N(Cc1ccc(Cl)cc1Cl)C(=O)[C@H](CC(=O)NCC1CCCCC1)C2	i	nt	nt	i	i	nt
CCN(CC)S(=O)(=O)c1cc(NC(=O)C2CCN(c3ncnc4sc(C)c(C)c34)CC2)ccc1Cl	i	i	36.5	i	i	i
O=C(Nc1ccccc1F)C1CCCN1S(=O)(=O)c1cccc2nsnc12 (stereo unspecified)	i	i	i	i	58.2	i
CN(C)/C=N/c1cnc(C(=O)c2ccc(Cl)cc2)n1C	i	26	i	i	i	i
O=c1[nH][nH]c2c1[C@H](c1ccccc1)O[C@H](C1CCCCC1)C2	i	nt	nt	i	i	nt
Cc1ccc(C)c(OCCC(=O)OCC(=O)NCCNC(=O)COC(=O)CCOc2cc(C)ccc2C)c1	i	i	47.2	i	26.6	i
CCN1CCN(c2ncc(C(=O)Nc3cc(Cl)ccc3OC)c3ccccc23)CC1	i	i	58	i	i	i
O=C(NCc1cccc(Cl)c1)c1cccc2c(-c3cccnc3)coc12	i	i	i	i	i	i
CCc1nc2ccc(C(=O)Nc3cc(-c4ccccc4)ccc3OC)cn2c1N(C)CCC(C)C	37	i	i	i	i	i
COc1ccc(CCC(=O)N2CCN(S(=O)(=O)c3cccs3)CC2)cc1	i	i	i	i	i	i
CSCCC(NS(=O)(=O)c1ccc2c(c1)OCCO2)C(=O)N(C)Cc1ccc(F)cc1 (stereo unspecified)	i	i	i	i	i	i
CCOC(=O)c1csc(N)n1	i	i	i	i	i	i
O=C1N[C@@H](c2ccccc2)COC(=O)[C@H](Cc2ccc(F)cc2)C/C=C\C[C@H]1CC(=O)N(CCO)Cc1ccccc1	i	i	i	i	i	i
NS(=O)(=O)c1ccc(CCNC(=O)COC(=O)C2CCC2)cc1	i	i	i	i	i	i
OC(CCN1CCCCC1)(c1ccccc1)C1C[C@@H]2C=C[C@H]1C2 (stereo partly specified)	i	i	99	i	i	i
SMILES	CHO-K1 Ca ag	CHRM1 PAM	M1 antag	M1 PAM parental	CHO-K1 Ca antag	M1 ag
Cc1cc(C)c(C)c(S(=O)(=O)NCc2cccnc2)c1C	i	i	i	i	i	i
CCCn1ccnc1SC(C)C(=O)Nc1c(C)n(C)n(-c2ccccc2)c1=O (stereo unspecified)	i	i	i	i	i	i
CN(C(=O)CCc1ccccc1F)C1CCCN(Cc2ccccc2F)C1 (stereo unspecified)	i	i	i	i	i	i
COc1ccc(NC(=S)N(CCCN2CCCC2)Cc2ccco2)cc1	i	i	36	i	i	i
O=C1NN=C2CCCCCCC12 (stereo unspecified)	i	i	98	i	i	i
CN1/C(=C\C(=O)c2cncc(Br)c2)C(C)(C)c2ccccc21	i	i	i	i	24	i
CN1CCCCC1(C)C(=O)NCc1ccc(F)cc1 (stereo unspecified)	i	i	i	i	25	i
Cc1nn(CCO)c2nc(-c3cccs3)cc(C(F)(F)F)c12	i	i	i	i	24	i
CN(CCO)c1cccc2c1S(=O)(=O)N[C@H](Cc1ccccc1)CO2	i	nt	nt	i	i	nt
CCC(CC)CN1CCN=C1N(C)C	i	i	i	i	i	i
CCCCN(C(=O)COC(=O)c1ccc(C=O)cc1)c1c(N)n(CCC)c(=O)[nH]c1=O	i	i	i	i	i	i
COc1ccc(-c2cnnc(N/N=C/c3ccc(O)c(OC)c3)n2)cc1	i	i	i	i	35	i
COc1cc(C)ccc1OCc1cc(C(=O)NC(c2ccccn2)C(F)(F)F)no1 (stereo unspecified)	i	i	i	i	35.2	i
CC(=O)Nc1ccc(S(=O)(=O)N2CCC(C(N)=O)(N3CCCCC3)CC2)cc1	i	i	i	i	i	i
CCCc1cc(=O)oc2cc(OC(C)C(=O)NCC3CCC(C(=O)O)CC3)ccc12 (stereo unspecified)	i	i	i	i	26.6	i
CCN1CCN(C(=O)CCCn2c(C)c3cnn(-c4ccccc4)c(=O)c3c2C)CC1	i	25	i	i	i	i
CCN(CC)c1ccc(/C=C(/C#N)C(=O)NCc2ccccc2)o1	27.5	i	i	i	i	16.2
CNC(=O)OCc1ncn(-c2ccccc2)c1COC(=O)NC	i	i	i	i	i	i
CCOC(=O)C1=C[C@@H](C(C)C)N(S(=O)(=O)c2ccc([N+](=O)[O-])cc2)[C@H]1c1ccccc1	i	i	58.5	i	i	i
ON=C(CCc1ccccc1)CCc1ccccc1	i	i	i	i	i	i
Nc1nc(SCC(=O)Nc2c(Br)cc([N+](=O)[O-])cc2Br)n[nH]1	i	i	i	i	29	i
COC(=O)c1cc(=O)nc(NN=Cc2ccc(OC)cc2)s1	i	i	i	i	23.9	i
